{"source": "the supplement of paper PMC7866885", "about": "“A novel bicyclic 2,4-diaminopyrimidine inhibitor of Streptococcus suis dihydrofolate reductase” (PeerJ, 2021)", "note": "± gives the standard deviation.", "data": [{"tested_on": "Streptococcus suis HE06", "assay": "percent growth relative to DMSO control; higher = less growth inhibition", "settings": "10 µM; incubation time 18 h", "description": "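CLSI broth microdilution: 5x10^4 CFU of Streptococcus suis (strain P1/7 or HE06) incubated with 10 µM Pathogen Box compound in cation-adjusted Mueller Hinton broth, 37 °C, 5% CO2, 18 h. Growth read as OD600 and expressed as percent of the DMSO-treated control (100%); mean ± SD of three independent experiments.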", "units": {"percent growth": "%"}, "values": [{"molecule": "CCOc1ccc2cc(-c3nn(C(C)(C)C)c(N)c3C(N)=O)cnc2c1", "percent growth": "77.6 ± 17"}, {"molecule": "Cc1cc(NC(=O)c2ccc(Oc3ccc(Cl)cc3O)o2)no1", "percent growth": "108 ± 22"}, {"molecule": "Cc1nc2ccccn2c1C(=O)NCc1ccc(Cl)cc1", "percent growth": "78.1 ± 14"}, {"molecule": "Cc1ccc(NC(=O)CC2COc3ccccc3O2)cc1Cl", "note": "(stereo not given)", "percent growth": "96.4 ± 1.4"}, {"molecule": "COc1ccc(C(=N)N)cc1-c1cn(-c2ccc(C(=N)N)cc2)nn1", "percent growth": "105 ± 42"}, {"molecule": "Cc1[nH]c2cc(F)cc(F)c2c(=O)c1-c1ccc(Oc2ccc(OC(F)(F)F)cc2)cc1", "percent growth": "96.3 ± 3.2"}, {"molecule": "COc1ccc(Cl)cc1NC(=O)CN(C)C(=O)c1cnn(-c2ccccc2)n1", "percent growth": "79.4 ± 7.2"}, {"molecule": "COc1ccc(-c2onc(C(F)(F)F)c2-c2ccc(Cl)cc2)c(O)c1", "percent growth": "26.1 ± 45"}, {"molecule": "CNC(=O)c1cc(S(=O)(=O)N2CCN(c3ccccn3)CC2)cs1", "percent growth": "79.7 ± 12"}, {"molecule": "Cc1cc(Nc2ccncc2)n2nc(C)c(-c3ccccc3Cl)c2n1", "percent growth": "73.9 ± 22"}, {"molecule": "CC(C(=O)N1CCCC1)N1CCN(S(=O)(=O)c2ccc(C(C)(C)C)cc2)CC1", "note": "(stereo not given)", "percent growth": "84.8 ± 24"}, {"molecule": "O=C([C@@H](c1ccc(Cl)cc1)c1cccnc1)N1CCN(c2ccc(C(F)(F)F)cc2)CC1", "percent growth": "89 ± 10"}, {"molecule": "NCCC(O)C(=O)N[C@@H]1C[C@H](N)[C@@H](OC2O[C@H](CN)[C@@H](O)[C@H](O)[C@H]2O)[C@H](O)C1OC1O[C@H](CO)[C@@H](O)[C@H](N)[C@H]1O", "note": "(stereo not given in full)", "percent growth": "104 ± 4.8"}, {"molecule": "CCN(CC)C(=O)N1CCN(C)CC1", "percent growth": "92.6 ± 6.9"}, {"molecule": "Cc1cc(OCC(=O)NCc2ccccc2)c2cc(Br)ccc2n1", "percent growth": "94.8 ± 9.9"}, {"molecule": "CC(=O)Nc1ccc(-c2noc(CC3CCCN(Cc4cccc(F)c4C)C3)n2)cc1", "note": "(stereo not given)", "percent growth": "109 ± 44"}, {"molecule": "Cc1ncc(-c2ccnc(Nc3ccc(S(C)(=O)=O)cc3)n2)n1C(C)C", "percent growth": "89.7 ± 4.3"}, {"molecule": "N#Cc1nc(-c2ccccc2)oc1S(=O)(=O)c1ccc(Cl)cc1", "percent growth": "96.9 ± 9.2"}, {"molecule": "CCc1ccc(C(NCc2nc(N)nc(N(C)C)n2)C(C)C)cc1", "note": "(stereo not given)", "percent growth": "12.8 ± 16"}, {"molecule": "COCC(C)NC(=O)CSc1ncnc2sc(-c3ccccc3)cc12", "note": "(stereo not given)", "percent growth": "95.4 ± 33"}]}]}
